PubChem BioAssay (EPA / NIEHS)
Activity calls are given as the source filed them. The calls were made as follows: active = hit-call score of the fitted dose curve at least 0.9, where 1 is the maximum; inactive = score below 0.9.

Tests used:
Settings in all cases: mRNA level, 48 h; actives raise or lower the signal
[1] = read-out: matrix metalloproteinase-10 (MMP10), MMP10 (gene 4319); test: LTEA_HepaRG_MMP10: Life Technologies and Expression Analysis (LTEA) Assay for matrix metalloproteinase-10 (MMP10) using HepaRG (AID 2283517)
Procedure, shortened: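 Transcript levels come from Fluidigm qRT-PCR normalized to three housekeeping genes, with curves fitted bidirectionally against 0.5% DMSO. Human HepaRG cells were dosed for 48 hours at concentrations up to 100 uM.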

MYC, MYC (gene 4609) = test: LTEA_HepaRG_MYC: Life Technologies and Expression Analysis (LTEA) Assay for MYC using HepaRG (AID 2283518)
Procedure, shortened: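 Expression changes were scored by TaqMan qRT-PCR with ACTB, GAPDH and POLR2A normalization. Cultures in serum-free induction medium received duplicate 8-point concentration series, highest 100 uM, for 48 h; DMSO (0.5%) served as baseline.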

[2] = read-out: matrix metalloproteinase-3 (MMP3), MMP3 (gene 4314); test: LTEA_HepaRG_MMP3: Life Technologies and Expression Analysis (LTEA) Assay for matrix metalloproteinase-3 (MMP3) using HepaRG (AID 2283519)
Procedure, shortened: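 qRT-PCR read-out of MMP3 mRNA (normalised to three housekeeping genes) in HepaRG liver cells after 48 h chemical exposure; 8-point half-log series, top 100 uM, 0.5% DMSO vehicle. Bidirectional curve fitting against DMSO baseline.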

[3] = read-out: Paternally Expressed 10 (PEG10), PEG10 (gene 23089); test: LTEA_HepaRG_PEG10: Life Technologies and Expression Analysis (LTEA) Assay for Paternally Expressed 10 (PEG10) using HepaRG (AID 2283520);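 as to AC50: PEG10 transcript by qRT-PCR normalised to ACTB GAPDH and POLR2A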
Procedure, shortened: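 qRT-PCR read-out: PEG10 mRNA normalised to three housekeeping genes, fitted bidirectionally against 0.5% DMSO vehicle. HepaRG cells received test chemicals for 48 h in serum-free induction medium, 8 points, top 100 uM, half-log steps.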

[4] = read-out: Nuclear factor NF-kappa-B p105 subunit (Homo sapiens) (UniProt P19838); test: LTEA_HepaRG_NFKB1: Life Technologies and Expression Analysis (LTEA) Assay for Nuclear Factor Kappa B Subunit 1 (NFKB1) using HepaRG (AID 2283521)
Procedure, shortened: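 Differentiated human HepaRG cells in serum-free induction medium with 0.5% DMSO were exposed for 48 h to eight half-log concentrations, top 100 uM, in duplicate. NFKB1 mRNA measured by Fluidigm TaqMan qRT-PCR, normalised to ACTB, GAPDH and POLR2A; bidirectional fit versus DMSO.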

[5] = read-out: Phosphatase and tensin (PTEN), PTEN (gene 5728); test: LTEA_HepaRG_PTEN: Life Technologies and Expression Analysis (LTEA) Assay for Phosphatase and tensin (PTEN) using HepaRG (AID 2283523)
Procedure, shortened: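 HepaRG, 48 h exposure, 8-pt half-log series from 100 uM top, 0.5% DMSO vehicle, duplicates. Readout: Fluidigm qRT-PCR of PTEN transcript; housekeeping normalization (ACTB, GAPDH, POLR2A). Gain or loss fitted relative to DMSO baseline.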

[6] = read-out: solute carrier (SLC22A1), SLC22A1 (gene 6580); test: LTEA_HepaRG_SLC22A1: Life Technologies and Expression Analysis (LTEA) Assay for solute carrier (SLC22A1) using HepaRG (AID 2283524)
Procedure, shortened: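 qRT-PCR readout (TaqMan, Fluidigm arrays) of SLC22A1 transcript, normalized to three housekeeping genes; bidirectional curve fit relative to 0.5% DMSO vehicle. Differentiated human HepaRG cells, 48 h chemical exposure, top concentration 100 uM, half-log steps, eight points.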

[7] = read-out: Pyruvate Dehydrogenase Kinase 4 (PDK4), PDK4 (gene 5166); test: LTEA_HepaRG_PDK4: Life Technologies and Expression Analysis (LTEA) Assay for Pyruvate Dehydrogenase Kinase 4 (PDK4) using HepaRG (AID 2283525)
Procedure, shortened: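 HepaRG (human liver line), 48 h chemical exposure, 8-pt half-log CRC top 100 uM, 0.5% DMSO vehicle, duplicates. Readout: TaqMan qRT-PCR of PDK4 mRNA, housekeeping-normalized; gain/loss fit relative to DMSO baseline.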

[8] = read-out: NAD(P)H dehydrogenase [quinone] 1 (NQO1), NQO1 (gene 1728); test: LTEA_HepaRG_NQO1: Life Technologies and Expression Analysis (LTEA) Assay for NAD(P)H dehydrogenase [quinone] 1 (NQO1) using HepaRG (AID 2283526)
Procedure, shortened: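 qRT-PCR read-out (Fluidigm TaqMan), normalized to three housekeeping genes, after 48 h chemical exposure of HepaRG cells. Concentrations: eight points, top 100 uM, half-log steps, 0.5% DMSO vehicle. Gain or loss of signal fitted relative to DMSO.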

[9] = read-out: Nuclear factor erythroid 2-related factor 2 (Homo sapiens) (UniProt Q16236); test: LTEA_HepaRG_NFE2L2: Life Technologies and Expression Analysis (LTEA) Assay for Nuclear factor erythroid 2-related factor 2 (NFE2L2) Transcription Factor using HepaRG (AID 2283527)
Procedure, shortened: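 HepaRG, 48 h dosing, 8-pt half-log series from 100 uM in 0.5% DMSO, duplicates. Read-out: NFE2L2 mRNA by qRT-PCR (ACTB/GAPDH/POLR2A normalization). Bidirectional curve fit vs DMSO baseline.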

[10] = read-out: succinate dehydrogenase complex iron sulfur subunit B (SDHB), SDHB (gene 6390); test: LTEA_HepaRG_SDHB: Life Technologies and Expression Analysis (LTEA) Assay for succinate dehydrogenase complex iron sulfur subunit B (SDHB) using HepaRG (AID 2283528)
Procedure, shortened: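 HepaRG cells (~100,000/well, plated 48 h) exposed in duplicate for 48 h in serum-free induction medium to 8-point half-log series from 100 uM in 0.5% DMSO; mRNA by qRT-PCR normalised to ACTB, GAPDH, POLR2A; bidirectional fit versus DMSO.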

[11] = read-out: Signal transducer and activator of transcription 3 (Homo sapiens) (UniProt P40763); test: LTEA_HepaRG_STAT3: Life Technologies and Expression Analysis (LTEA) Assay for Signal transducer and activator of transcription (STAT3) using HepaRG (AID 2283529)
Procedure, shortened: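 HepaRG, 48 h exposure, 8-pt half-log series (top 100 uM), 0.5% DMSO vehicle, duplicates. Readout: STAT3 transcript by Fluidigm qRT-PCR, housekeeping-normalized; bidirectional fit vs DMSO baseline.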

[12] = read-out: solute carrier (SLCO1B1), SLCO1B1 (gene 10599); test: LTEA_HepaRG_SLCO1B1: Life Technologies and Expression Analysis (LTEA) Assay for solute carrier (SLCO1B1) using HepaRG (AID 2283530)
Procedure, shortened: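 Human HepaRG cultures treated for 48 h with an eight-concentration half-log series topping at 100 uM; SLCO1B1 measured by qRT-PCR and fitted bidirectionally relative to DMSO.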

[13] = read-out: sulfotransferase 2A1 (SULT2A1), SULT2A1 (gene 6822); test: LTEA_HepaRG_SULT2A1: Life Technologies and Expression Analysis (LTEA) Assay for sulfotransferase 2A1 (SULT2A1) using HepaRG (AID 2283531)
Procedure, shortened: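 Gene-expression endpoint in a human liver cell line: SULT2A1 mRNA change after 48 h chemical treatment, curves fitted in both directions relative to 0.5% DMSO vehicle. Concentrations spanned eight half-log steps from 100 uM.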

[14] = read-out: Transforming Growth Factor (TGFA), TGFA (gene 7039); test: LTEA_HepaRG_TGFA: Life Technologies and Expression Analysis (LTEA) Assay for Transforming Growth Factor (TGFA) using HepaRG (AID 2283532)
Procedure, shortened: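 qRT-PCR read-out of TGFA transcript, normalized to three housekeeping genes, fitted bidirectionally against 0.5% DMSO baseline. Human HepaRG cultures received chemicals for 48 h at eight half-log concentrations, top 100 uM.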

[15] = read-out: Transforming Growth Factor (TGFB1), TGFB1 (gene 7040); test: LTEA_HepaRG_TGFB1: Life Technologies and Expression Analysis (LTEA) Assay for Transforming Growth Factor (TGFB1) Transporter using HepaRG (AID 2283533)
Procedure, shortened: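 Eight-point concentration-response (max 100 uM, half-log) in HepaRG under serum-free induction conditions, 48 h. TGFB1 mRNA by qRT-PCR, housekeeping-normalized.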

TIMP1, TIMP1 (gene 7076) = test: LTEA_HepaRG_TIMP1: Life Technologies and Expression Analysis (LTEA) Assay for TIMP1 using HepaRG (AID 2283534)
Procedure, shortened: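 TIMP1 induction or repression in HepaRG cells after 48 h chemical exposure (eight concentrations, highest 100 uM), assessed by normalized qRT-PCR with bidirectional fitting to DMSO controls.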

[16] = read-out: Tumor necrosis factor receptor 1 (TNFRSF1A), TNFRSF1A (gene 7132); test: LTEA_HepaRG_TNFRSF1A: Life Technologies and Expression Analysis (LTEA) Assay for Tumor necrosis factor receptor 1 (TNFRSF1A) using HepaRG (AID 2283535)
Procedure, shortened: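 Assay uses 48 h chemical treatment of differentiated HepaRG monolayers, tested in duplicate at eight concentrations from 100 uM downward in 0.5% DMSO. mRNA is normalized to ACTB, GAPDH and POLR2A, with induction or suppression fitted relative to vehicle.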

[17] = read-out: Thyroid Hormone Responsive (THRSP), THRSP (gene 7069); test: LTEA_HepaRG_THRSP: Life Technologies and Expression Analysis (LTEA) Assay for Thyroid Hormone Responsive (THRSP) using HepaRG (AID 2283536)
Procedure, shortened: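 qRT-PCR read-out (Fluidigm TaqMan), housekeeping-normalized (ACTB/GAPDH/POLR2A). HepaRG, 48 h chemical exposure, 8-pt half-log series from 100 uM in 0.5% DMSO, duplicates. Bidirectional curve fit vs 0.5% DMSO baseline.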

[18] = read-out: Protein phosphatase 2A (PPP2R4), PTPA (gene 5524); test: LTEA_HepaRG_PPP2R4: Life Technologies and Expression Analysis (LTEA) Assay for Protein phosphatase 2A (PPP2R4) using HepaRG (AID 2283522)
Procedure, shortened: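 HepaRG, 48 h exposure, 8-pt half-log series from 100 uM, 0.5% DMSO vehicle, duplicates. Readout: PPP2R4 mRNA, Fluidigm qRT-PCR, housekeeping-normalized. Bidirectional curve fit vs DMSO baseline.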

Measured: AC50

Sequence of Nuclear factor erythroid 2-related factor 2 (Homo sapiens) (Q16236 whole entry, looked up): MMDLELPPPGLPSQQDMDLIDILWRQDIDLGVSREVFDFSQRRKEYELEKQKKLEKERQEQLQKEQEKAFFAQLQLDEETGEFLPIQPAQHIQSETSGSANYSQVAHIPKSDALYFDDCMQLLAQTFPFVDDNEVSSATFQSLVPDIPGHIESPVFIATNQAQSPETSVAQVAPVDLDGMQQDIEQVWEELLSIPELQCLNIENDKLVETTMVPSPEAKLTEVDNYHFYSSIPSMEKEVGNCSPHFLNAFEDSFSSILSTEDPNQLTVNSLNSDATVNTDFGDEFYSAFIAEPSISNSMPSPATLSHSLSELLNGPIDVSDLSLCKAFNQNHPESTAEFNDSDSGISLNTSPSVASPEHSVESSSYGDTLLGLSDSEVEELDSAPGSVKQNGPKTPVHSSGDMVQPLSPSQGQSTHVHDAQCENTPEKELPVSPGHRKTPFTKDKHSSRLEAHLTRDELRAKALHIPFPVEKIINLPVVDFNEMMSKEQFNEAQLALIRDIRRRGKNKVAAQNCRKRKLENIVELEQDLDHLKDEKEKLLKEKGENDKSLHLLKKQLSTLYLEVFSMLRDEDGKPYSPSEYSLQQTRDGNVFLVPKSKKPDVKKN
Sequence of Signal transducer and activator of transcription 3 (Homo sapiens) (P40763 whole entry, looked up): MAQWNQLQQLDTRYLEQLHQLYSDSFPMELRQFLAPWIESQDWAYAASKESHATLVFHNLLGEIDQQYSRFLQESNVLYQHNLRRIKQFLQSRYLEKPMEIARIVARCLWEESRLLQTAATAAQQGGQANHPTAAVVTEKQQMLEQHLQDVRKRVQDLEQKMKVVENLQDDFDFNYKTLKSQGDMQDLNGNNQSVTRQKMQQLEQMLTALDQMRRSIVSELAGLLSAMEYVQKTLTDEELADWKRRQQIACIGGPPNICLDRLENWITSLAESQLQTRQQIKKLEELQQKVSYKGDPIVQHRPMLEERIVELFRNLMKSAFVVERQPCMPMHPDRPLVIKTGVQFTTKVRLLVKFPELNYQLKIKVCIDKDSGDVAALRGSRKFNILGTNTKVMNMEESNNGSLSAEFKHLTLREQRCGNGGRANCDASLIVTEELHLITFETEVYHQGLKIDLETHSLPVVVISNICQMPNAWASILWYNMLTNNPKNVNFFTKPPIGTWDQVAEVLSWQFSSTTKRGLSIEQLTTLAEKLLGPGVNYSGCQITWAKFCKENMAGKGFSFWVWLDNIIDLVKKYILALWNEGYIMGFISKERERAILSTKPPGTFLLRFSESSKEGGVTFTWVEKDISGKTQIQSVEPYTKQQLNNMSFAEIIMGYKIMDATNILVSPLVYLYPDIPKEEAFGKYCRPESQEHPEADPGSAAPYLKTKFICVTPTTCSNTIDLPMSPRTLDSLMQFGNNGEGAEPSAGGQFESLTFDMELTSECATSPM
Sequence of Nuclear factor NF-kappa-B p105 subunit (Homo sapiens) (P19838 whole entry, looked up): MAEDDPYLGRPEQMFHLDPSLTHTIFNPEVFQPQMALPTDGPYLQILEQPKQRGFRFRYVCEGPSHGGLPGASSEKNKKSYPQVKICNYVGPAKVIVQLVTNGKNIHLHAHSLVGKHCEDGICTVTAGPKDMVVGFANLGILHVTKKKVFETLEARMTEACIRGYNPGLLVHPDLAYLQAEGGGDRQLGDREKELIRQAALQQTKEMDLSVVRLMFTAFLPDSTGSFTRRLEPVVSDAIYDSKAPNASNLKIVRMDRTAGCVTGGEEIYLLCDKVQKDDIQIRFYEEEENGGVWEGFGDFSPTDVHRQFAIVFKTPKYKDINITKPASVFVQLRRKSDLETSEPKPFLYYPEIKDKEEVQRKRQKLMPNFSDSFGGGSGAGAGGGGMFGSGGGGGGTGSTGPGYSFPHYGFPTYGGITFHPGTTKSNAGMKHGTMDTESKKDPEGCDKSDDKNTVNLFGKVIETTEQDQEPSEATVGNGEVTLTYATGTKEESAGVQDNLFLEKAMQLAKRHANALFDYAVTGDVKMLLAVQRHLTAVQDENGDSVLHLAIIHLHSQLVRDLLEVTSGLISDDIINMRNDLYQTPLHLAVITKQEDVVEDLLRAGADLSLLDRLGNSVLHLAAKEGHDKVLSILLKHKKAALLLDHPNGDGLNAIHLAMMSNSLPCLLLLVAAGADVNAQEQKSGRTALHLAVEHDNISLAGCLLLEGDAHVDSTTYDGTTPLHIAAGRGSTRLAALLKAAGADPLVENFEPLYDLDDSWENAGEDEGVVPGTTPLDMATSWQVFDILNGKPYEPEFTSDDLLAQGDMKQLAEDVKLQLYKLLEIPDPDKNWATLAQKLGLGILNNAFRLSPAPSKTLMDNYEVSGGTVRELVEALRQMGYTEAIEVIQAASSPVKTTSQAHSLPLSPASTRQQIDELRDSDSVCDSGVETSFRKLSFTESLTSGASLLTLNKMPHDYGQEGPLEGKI

CC(C)CCO
inactive: [1] | MYC, MYC (gene 4609) | [2] | [3] | [4] | [5] | [6] | [7] | [8] | [9] | [10] | [11] | [12] | [13] | [14] | [15] | TIMP1, TIMP1 (gene 7076) | [16] | [17]

COc1cccc(-c2ccc(/C=C\CN3CCCCCC3)cc2Cl)c1
inactive: [5] | [8] | [10] | [11] | TIMP1, TIMP1 (gene 7076) | [16] | [17]
active: [1] 71.3 µM | MYC, MYC (gene 4609) 81.1 µM | [2] 69.3 µM | [3] 59 µM | [4] 45.2 µM | [6] 74.4 µM | [7] 74.1 µM | [9] 65.7 µM | [12] 74.6 µM | [13] 83.2 µM | [14] 74.4 µM | [15] 87.3 µM

COc1ccc(-n2nc(C(F)F)cc2-c2ccc(S(C)=O)cc2)cc1 (configuration not stated)
inactive: [1] | MYC, MYC (gene 4609) | [2] | [3] | [4] | [5] | [6] | [7] | [8] | [9] | [10] | [11] | [12] | [13] | [14] | [15] | TIMP1, TIMP1 (gene 7076) | [16] | [17]

COc1ccc(/C=C/S(=O)(=O)NC(=O)c2ccc(C)cc2Cl)cc1
inactive: [1] | MYC, MYC (gene 4609) | [2] | [4] | [5] | [6] | [8] | [9] | [10] | [11] | [12] | [13] | [14] | [15] | TIMP1, TIMP1 (gene 7076) | [16] | [17]
active: [3] 75.3 µM | [7] 6.62 µM

C[C@](N)(Cc1ccc(O)c(O)c1)C(=O)O
inactive: [1] | MYC, MYC (gene 4609) | [2] | [3] | [4] | [5] | [6] | [7] | [8] | [9] | [10] | [11] | [12] | [13] | [14] | [15] | TIMP1, TIMP1 (gene 7076) | [16] | [17]

O=C(O)c1cccc(N(Cc2cccnc2)c2ccc(OC(F)F)c(OC(F)F)c2)c1
inactive: MYC, MYC (gene 4609) | [18] | [5] | [6] | [8] | [9] | [10] | [12] | [13] | [14] | [15] | TIMP1, TIMP1 (gene 7076) | [17]
active: [1] 91.7 µM | [2] 80.4 µM | [3] 50 µM | [4] 0.576 µM | [7] 50 µM

CCOC(=O)CC(CC(=O)OCC)(OC(C)=O)C(=O)OCC
inactive: [1] | MYC, MYC (gene 4609) | [2] | [3] | [4] | [5] | [6] | [7] | [8] | [9] | [10] | [11] | [12] | [13] | [14] | [15] | TIMP1, TIMP1 (gene 7076) | [16] | [17]
